# Laboratory results: the supplement of paper PMC10849652
# About 7,900 targets were measured; listed, in parts, are those with a hit and a random draw of the rest. About 0.6% of all pairs of compound and target were hits. Values without a mark were called inactive.
# Compound: CC(=O)c1cnc2ccc(-c3cc(Cl)c(O)c(Cl)c3)nc2c1N[C@H]1CC[C@H](CN(C)C)CC1
# Experiment: log2 fold change, soluble protein after heating vs DMSO (PISA); higher = thermal stabilisation; K562 cells, 10 uM, 30 min; active = over 0.2 and 3.5 SD of the protein, either way, in both replicates (recomputed)
# Outline: (§1)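 Quantification of soluble protein used TMTpro 16plex LC-MS/MS, with channel sums equalised. Samples were the supernatant after 21,000xg for 90 min of pooled aliquots from K562 cells (2×10^6 cells/mL) treated with 10 μM compound for 30 min, heated for 3 min over 48°C-58°C, and extracted in PBS with 0.5% NP-40 at 4°C. Values, from duplicates, describe thermal stability against control samples on a log2 fold-change scale.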
# Chain of UniProt Q01196 (Q01196 whole entry, looked up): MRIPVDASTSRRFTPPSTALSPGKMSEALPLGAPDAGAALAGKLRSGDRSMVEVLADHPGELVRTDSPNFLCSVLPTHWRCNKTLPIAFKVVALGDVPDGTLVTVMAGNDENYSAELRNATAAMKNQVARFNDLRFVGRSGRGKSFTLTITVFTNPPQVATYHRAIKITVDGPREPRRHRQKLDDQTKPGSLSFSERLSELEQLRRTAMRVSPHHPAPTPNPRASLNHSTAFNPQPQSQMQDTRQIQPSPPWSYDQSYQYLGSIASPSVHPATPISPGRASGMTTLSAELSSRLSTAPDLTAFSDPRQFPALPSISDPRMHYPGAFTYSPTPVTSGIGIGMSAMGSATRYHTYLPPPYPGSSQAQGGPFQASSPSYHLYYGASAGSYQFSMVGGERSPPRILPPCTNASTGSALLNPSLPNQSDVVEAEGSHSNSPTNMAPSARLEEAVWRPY
# Chain of UniProt Q96EV2 (Q96EV2 whole entry, looked up): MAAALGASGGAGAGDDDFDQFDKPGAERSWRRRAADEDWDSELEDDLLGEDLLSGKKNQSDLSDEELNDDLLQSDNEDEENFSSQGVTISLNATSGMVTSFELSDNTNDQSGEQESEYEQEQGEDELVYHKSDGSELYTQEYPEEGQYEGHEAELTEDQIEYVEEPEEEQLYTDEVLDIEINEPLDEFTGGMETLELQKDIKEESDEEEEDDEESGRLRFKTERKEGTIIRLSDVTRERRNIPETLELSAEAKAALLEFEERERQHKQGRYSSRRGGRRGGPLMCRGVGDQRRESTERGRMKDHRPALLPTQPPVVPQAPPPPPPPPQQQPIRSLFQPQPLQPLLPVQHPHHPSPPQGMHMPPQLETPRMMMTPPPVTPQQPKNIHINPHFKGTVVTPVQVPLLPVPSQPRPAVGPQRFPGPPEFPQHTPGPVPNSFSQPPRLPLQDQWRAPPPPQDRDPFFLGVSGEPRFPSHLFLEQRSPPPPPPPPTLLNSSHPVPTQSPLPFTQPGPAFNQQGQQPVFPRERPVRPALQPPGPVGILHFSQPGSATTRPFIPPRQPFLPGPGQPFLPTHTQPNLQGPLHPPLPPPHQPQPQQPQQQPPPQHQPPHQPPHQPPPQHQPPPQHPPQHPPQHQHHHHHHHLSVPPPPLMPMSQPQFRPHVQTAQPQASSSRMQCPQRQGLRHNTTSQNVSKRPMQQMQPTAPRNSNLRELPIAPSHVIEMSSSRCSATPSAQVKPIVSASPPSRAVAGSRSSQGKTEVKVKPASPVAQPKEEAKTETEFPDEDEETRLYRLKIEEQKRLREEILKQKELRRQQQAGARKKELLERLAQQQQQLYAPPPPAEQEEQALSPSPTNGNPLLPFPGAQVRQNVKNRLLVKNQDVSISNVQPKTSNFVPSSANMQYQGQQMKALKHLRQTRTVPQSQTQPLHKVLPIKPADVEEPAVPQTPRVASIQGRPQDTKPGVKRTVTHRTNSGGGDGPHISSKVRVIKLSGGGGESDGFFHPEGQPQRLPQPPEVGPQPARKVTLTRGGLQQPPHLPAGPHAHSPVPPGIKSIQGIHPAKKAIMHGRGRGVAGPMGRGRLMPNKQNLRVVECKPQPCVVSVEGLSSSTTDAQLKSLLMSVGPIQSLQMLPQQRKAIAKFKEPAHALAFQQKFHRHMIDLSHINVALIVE
# Chain of UniProt Q15418 (Q15418 whole entry, looked up): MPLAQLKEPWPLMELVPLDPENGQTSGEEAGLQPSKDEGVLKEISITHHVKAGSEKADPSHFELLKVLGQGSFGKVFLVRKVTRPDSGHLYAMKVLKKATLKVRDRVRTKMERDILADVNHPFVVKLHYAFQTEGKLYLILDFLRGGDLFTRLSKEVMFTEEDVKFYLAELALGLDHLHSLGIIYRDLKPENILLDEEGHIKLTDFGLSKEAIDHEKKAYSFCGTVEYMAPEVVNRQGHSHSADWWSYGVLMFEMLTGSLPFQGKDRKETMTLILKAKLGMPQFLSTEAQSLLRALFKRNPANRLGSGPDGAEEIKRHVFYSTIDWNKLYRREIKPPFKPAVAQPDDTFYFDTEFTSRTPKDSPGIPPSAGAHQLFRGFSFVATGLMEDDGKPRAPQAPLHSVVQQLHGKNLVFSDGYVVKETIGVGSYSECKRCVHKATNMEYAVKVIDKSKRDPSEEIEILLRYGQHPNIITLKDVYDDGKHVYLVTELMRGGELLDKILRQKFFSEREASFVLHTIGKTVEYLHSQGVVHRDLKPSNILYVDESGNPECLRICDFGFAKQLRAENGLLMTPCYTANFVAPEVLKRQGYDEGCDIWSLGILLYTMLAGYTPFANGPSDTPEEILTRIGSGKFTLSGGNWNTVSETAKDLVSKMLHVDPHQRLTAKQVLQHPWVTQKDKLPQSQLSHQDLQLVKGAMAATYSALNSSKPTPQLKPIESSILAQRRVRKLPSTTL
# Chain of UniProt Q53H47 (Q53H47 whole entry, looked up): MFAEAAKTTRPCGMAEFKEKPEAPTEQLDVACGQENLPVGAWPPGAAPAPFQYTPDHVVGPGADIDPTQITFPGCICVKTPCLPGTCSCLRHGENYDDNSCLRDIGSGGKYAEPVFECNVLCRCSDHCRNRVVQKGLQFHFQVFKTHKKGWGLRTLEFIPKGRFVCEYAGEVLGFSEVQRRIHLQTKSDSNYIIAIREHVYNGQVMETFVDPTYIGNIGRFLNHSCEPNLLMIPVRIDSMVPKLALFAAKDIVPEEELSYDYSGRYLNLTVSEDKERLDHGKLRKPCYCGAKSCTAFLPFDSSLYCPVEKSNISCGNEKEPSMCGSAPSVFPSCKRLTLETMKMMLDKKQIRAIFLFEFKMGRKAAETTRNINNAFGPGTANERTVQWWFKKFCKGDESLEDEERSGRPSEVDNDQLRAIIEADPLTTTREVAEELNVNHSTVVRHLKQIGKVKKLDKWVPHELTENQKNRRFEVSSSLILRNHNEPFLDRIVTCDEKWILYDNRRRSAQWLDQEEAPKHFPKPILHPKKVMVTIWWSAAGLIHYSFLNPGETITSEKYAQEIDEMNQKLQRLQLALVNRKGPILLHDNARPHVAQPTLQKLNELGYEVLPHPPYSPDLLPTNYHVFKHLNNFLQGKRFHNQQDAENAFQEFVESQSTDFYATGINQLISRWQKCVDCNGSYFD
# Chain of UniProt P52306 (P52306 whole entry, looked up): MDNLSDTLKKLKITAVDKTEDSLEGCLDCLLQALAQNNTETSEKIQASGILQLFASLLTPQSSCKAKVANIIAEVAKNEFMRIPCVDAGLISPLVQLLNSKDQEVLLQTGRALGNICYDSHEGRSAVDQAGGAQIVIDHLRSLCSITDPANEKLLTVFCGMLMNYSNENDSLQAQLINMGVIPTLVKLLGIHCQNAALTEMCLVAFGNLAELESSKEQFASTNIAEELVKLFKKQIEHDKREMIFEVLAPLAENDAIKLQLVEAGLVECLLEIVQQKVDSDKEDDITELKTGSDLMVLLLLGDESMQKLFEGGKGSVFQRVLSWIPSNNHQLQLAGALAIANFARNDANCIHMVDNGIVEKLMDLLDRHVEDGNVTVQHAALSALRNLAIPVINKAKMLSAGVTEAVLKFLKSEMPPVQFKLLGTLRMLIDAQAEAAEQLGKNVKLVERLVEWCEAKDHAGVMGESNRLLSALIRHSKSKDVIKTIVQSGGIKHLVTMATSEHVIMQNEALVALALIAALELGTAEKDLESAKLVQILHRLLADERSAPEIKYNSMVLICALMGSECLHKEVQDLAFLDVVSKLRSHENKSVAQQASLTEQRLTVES
# Chain of UniProt P51148 (P51148 whole entry, looked up): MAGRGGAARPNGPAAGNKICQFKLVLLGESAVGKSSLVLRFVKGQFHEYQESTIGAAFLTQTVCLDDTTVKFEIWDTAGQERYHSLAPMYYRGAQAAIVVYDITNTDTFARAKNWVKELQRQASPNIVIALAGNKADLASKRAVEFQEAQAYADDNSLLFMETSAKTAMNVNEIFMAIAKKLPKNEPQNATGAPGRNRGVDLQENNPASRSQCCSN
# Chain of UniProt O00767 (O00767 whole entry, looked up): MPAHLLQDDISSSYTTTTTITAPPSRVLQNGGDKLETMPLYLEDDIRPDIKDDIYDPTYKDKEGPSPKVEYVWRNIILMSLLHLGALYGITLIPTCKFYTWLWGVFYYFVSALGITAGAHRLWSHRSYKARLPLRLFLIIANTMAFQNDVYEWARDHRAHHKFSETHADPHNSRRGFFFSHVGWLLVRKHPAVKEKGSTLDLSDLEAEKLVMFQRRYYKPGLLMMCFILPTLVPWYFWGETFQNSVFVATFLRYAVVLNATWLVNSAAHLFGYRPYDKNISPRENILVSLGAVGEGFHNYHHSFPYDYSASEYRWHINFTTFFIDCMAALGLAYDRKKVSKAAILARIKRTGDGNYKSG
# Chain of UniProt Q6NT16 (Q6NT16 whole entry, looked up): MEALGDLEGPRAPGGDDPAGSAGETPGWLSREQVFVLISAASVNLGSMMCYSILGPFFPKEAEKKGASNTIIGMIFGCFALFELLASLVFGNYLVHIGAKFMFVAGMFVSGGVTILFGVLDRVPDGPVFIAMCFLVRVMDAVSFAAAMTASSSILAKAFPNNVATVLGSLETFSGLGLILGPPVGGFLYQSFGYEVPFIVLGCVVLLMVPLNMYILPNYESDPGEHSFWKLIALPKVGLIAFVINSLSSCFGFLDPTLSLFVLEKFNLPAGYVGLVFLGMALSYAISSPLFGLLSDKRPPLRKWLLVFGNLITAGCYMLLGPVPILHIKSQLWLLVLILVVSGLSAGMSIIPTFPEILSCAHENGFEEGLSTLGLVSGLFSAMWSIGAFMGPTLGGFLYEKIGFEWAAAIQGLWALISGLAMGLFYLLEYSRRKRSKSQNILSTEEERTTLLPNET
# Chain of UniProt O43665 (O43665 whole entry, looked up): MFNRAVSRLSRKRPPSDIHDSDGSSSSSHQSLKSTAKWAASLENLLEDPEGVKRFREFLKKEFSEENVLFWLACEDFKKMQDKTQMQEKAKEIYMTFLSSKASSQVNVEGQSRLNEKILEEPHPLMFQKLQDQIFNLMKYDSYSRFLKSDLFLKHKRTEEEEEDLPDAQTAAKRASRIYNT
row,Target,log2 fold change
1,RPS6KA1 isoform 2 (UniProt Q15418),-0.167
2,RRP9 (UniProt O43818),-0.062
3,SLC19A1 (UniProt P41440),-0.034
4,RBM12 (UniProt Q9NTZ6),-0.135
5,RNF167 (UniProt Q9H6Y7),0.039
6,SEPTIN5 (UniProt Q99719),-0.031
7,RUNX1 isoform 8 (UniProt Q01196),-0.207
8,RAP1GDS1 isoform 5 (UniProt P52306),0.04
9,RBM33 (UniProt Q96EV2),-0.063
10,RSRC2 (UniProt Q7L4I2),-0.284 (active)
11,RGS10 (UniProt O43665),-0.024
12,SEC31A (UniProt O94979),0.005
13,RPTOR (UniProt Q8N122),-0.145
14,RPS16 (UniProt P62249),0.054
15,RELA (UniProt Q04206),0.022
16,RCOR1 (UniProt Q9UKL0),-0.14
17,SETMAR (UniProt Q53H47),-0.135

row,Target,log2 fold change
1,RAB5C isoform 2 (UniProt P51148),0.039
2,ROCK2 (UniProt O75116),-0.137
3,ROCK1 (UniProt Q13464),0.015
4,SLC18B1 (UniProt Q6NT16),0.016
5,SAAL1 (UniProt Q96ER3),0.578 (active)
6,RPS2 (UniProt P15880),0.085
7,RPP25L (UniProt Q8N5L8),-0.004
8,RECQL (UniProt P46063),-0.023
9,RABGAP1L isoform 3 (UniProt Q5R372),0.011
10,RRP12 (UniProt Q5JTH9),0.201
11,SCD (UniProt O00767),0.008
12,SESN2 (UniProt P58004),0
13,RPS9 (UniProt P46781),0.108
14,RSRC1 (UniProt Q96IZ7),-0.178
15,RAB8B (UniProt Q92930),0
16,RBM8A (UniProt Q9Y5S9),0.127

# Compound: CC(C)(C)Cn1c(N)nc2ccc(-c3[nH]c(C(C)(C)C)nc3-c3ccc(F)cc3)nc21 [ralimetinib]
# Experiment: as above
# Outline: as §1
row,Target,log2 fold change
1,RPS6KA1 isoform 2 (UniProt Q15418),-0.429 (active)
2,RRP9 (UniProt O43818),0.014
3,SLC19A1 (UniProt P41440),0.005
4,RBM12 (UniProt Q9NTZ6),-0.037
5,RNF167 (UniProt Q9H6Y7),-0.018
6,SEPTIN5 (UniProt Q99719),-0.084
7,RUNX1 isoform 8 (UniProt Q01196),-0.043
8,RAP1GDS1 isoform 5 (UniProt P52306),0.005
9,RBM33 (UniProt Q96EV2),0.014
10,RSRC2 (UniProt Q7L4I2),0.012
11,RGS10 (UniProt O43665),0.026
12,SEC31A (UniProt O94979),0.028
13,RPTOR (UniProt Q8N122),-0.022
14,RPS16 (UniProt P62249),0.032
15,RELA (UniProt Q04206),0.025
16,RCOR1 (UniProt Q9UKL0),0.002
17,SETMAR (UniProt Q53H47),-0.025

row,Target,log2 fold change
1,RAB5C isoform 2 (UniProt P51148),0.027
2,ROCK2 (UniProt O75116),0.032
3,ROCK1 (UniProt Q13464),0.031
4,SLC18B1 (UniProt Q6NT16),-0.044
5,SAAL1 (UniProt Q96ER3),-0.033
6,RPS2 (UniProt P15880),0.055
7,RPP25L (UniProt Q8N5L8),0.049
8,RECQL (UniProt P46063),-0.024
9,RABGAP1L isoform 3 (UniProt Q5R372),-0.012
10,RRP12 (UniProt Q5JTH9),0.331
11,SCD (UniProt O00767),-0.148
12,SESN2 (UniProt P58004),0.21
13,RPS9 (UniProt P46781),0.125
14,RSRC1 (UniProt Q96IZ7),-0.01
15,RAB8B (UniProt Q92930),-0.001
16,RBM8A (UniProt Q9Y5S9),-0.015

# Compound: CC(C)(O)CC(=O)NCCn1ccc2ncnc(Nc3ccc(Oc4cccc(C(F)(F)F)c4)c(Cl)c3)c21
# Experiment: as above
# Outline: as §1
row,Target,log2 fold change
1,RPS6KA1 isoform 2 (UniProt Q15418),-0.092
2,RRP9 (UniProt O43818),0.133
3,SLC19A1 (UniProt P41440),-0.061
4,RBM12 (UniProt Q9NTZ6),-0.145
5,RNF167 (UniProt Q9H6Y7),-0.025
6,SEPTIN5 (UniProt Q99719),-0.03
7,RUNX1 isoform 8 (UniProt Q01196),-0.138
8,RAP1GDS1 isoform 5 (UniProt P52306),-0.114
9,RBM33 (UniProt Q96EV2),0.046
10,RSRC2 (UniProt Q7L4I2),-0.033
11,RGS10 (UniProt O43665),-0.025
12,SEC31A (UniProt O94979),-0.054
13,RPTOR (UniProt Q8N122),-0.129
14,RPS16 (UniProt P62249),0.011
15,RELA (UniProt Q04206),0
16,RCOR1 (UniProt Q9UKL0),-0.08
17,SETMAR (UniProt Q53H47),0.047

row,Target,log2 fold change
1,RAB5C isoform 2 (UniProt P51148),-0.012
2,ROCK2 (UniProt O75116),-0.049
3,ROCK1 (UniProt Q13464),-0.079
4,SLC18B1 (UniProt Q6NT16),-0.023
5,SAAL1 (UniProt Q96ER3),-0.112
6,RPS2 (UniProt P15880),0.019
7,RPP25L (UniProt Q8N5L8),-0.015
8,RECQL (UniProt P46063),-0.039
9,RABGAP1L isoform 3 (UniProt Q5R372),-0.206
10,RRP12 (UniProt Q5JTH9),0.006
11,SCD (UniProt O00767),-0.046
12,SESN2 (UniProt P58004),-0.049
13,RPS9 (UniProt P46781),0.047
14,RSRC1 (UniProt Q96IZ7),0.056
15,RAB8B (UniProt Q92930),-0.047
16,RBM8A (UniProt Q9Y5S9),-0.002
